Experiment [1] has as its target Alpha-galactosidase A (Homo sapiens) (UniProt P06280). The experiment can be described thus: Counterscreen for Glucocerebrosidase Inhibitors: qHTS Assay for Human alpha-Galactosidase at pH 4.5 (AID 992). Also: 0% is about no effect. Summed up: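 Human enzyme (2 nM) with 80 uM 4-methylumbelliferyl alpha-D-galactopyranoside in 50 mM citric acid, 0.005% Tween-20, pH 4.5, 20 min at room temperature. Compounds 0.7 nM–77 uM; fluorescence Ex 365/Em 440 after pH 10 stop; AC50 from Hill fits.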

In experiment [2] the target is alpha-glucosidase (Oryza sativa, rice) (UniProt Q653V4). The experiment can be described thus: Counterscreen for Glucocerebrosidase Inhibitors: qHTS Assay for Rice alpha-Glucosidase at pH 5.0 (AID 997).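 Also: 0% = full activity with enzyme and -100% = basal without enzyme.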 A digest of the protocol: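 Rice alpha-glucosidase (4 nM final) with 400 uM 4-methylumbelliferyl-alpha-D-glucopyranoside in citrate buffer pH 5.0, 20 min at room temperature, stopped at pH 10; fluorescence 365/440 nm, compounds 0.7 nM–77 uM, AC50 from Hill fits.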

A short description of experiment [3]: Validation of Assay for Modulators of Lamin A Splicing (AID 1459; active = well fitted curve in the direction sought with a large enough effect in the signal ratio; the % refers to the signal ratio;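 also: cells exposed to compound for two days before reading; 0% is about no effect; ratio rise marks activators and ratio drop marks inhibitors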). A digest of the protocol: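 Readout: ratio of GFP (500-530 nm) to RFP (575-640 nm) total object intensity by 488 nm laser-scanning cytometry after 48 hrs. Cells were HeLa S3 clones carrying lamin A-EGFP minigene plus DsRed2 viability reporter; vehicle 0.5% DMSO final.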
Experiment [4] can be described thus: qHTS Assay for Lipid Storage Modulators (AID 1519; calls by dose curve; as to activity change, negative = inhibition: % is scaled to controls: 0 for no effect and ±100 for the full control effect). The note with it: Drosophila S3 cells, BODIPY lipid droplet/cell ratio, laser cytometry, cells loaded with oleic acid. Summed up:
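Cells seeded at 5,000 per well were treated with compounds over a concentration series and loaded with oleic acid (400 uM, as added). Lipid droplet fluorescence (488 nm excitation, 500-530 nm channel) was read by laser-scanning cytometry and normalized to 20 uM Triacsin C.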

The target of experiment [5] is DNA repair nuclease/redox regulator APEX1 (Homo sapiens) (UniProt P27695). The experiment can be described thus: qHTS Validation Assay for Inhibitors of the Human Apurinic/apyrimidinic Endonuclease 1 (APE1) (AID 1705;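 also: TAMRA fluorescence gain over two minutes as APE1 cuts a quenched THF abasic duplex; % is scaled to controls: 0 for no effect and ±100 for the full control effect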). A digest of the protocol: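 Read-out: TAMRA fluorescence (525 nm ex, 598 nm em) from cleavage of a quenched THF abasic-site duplex, 50 nM final; activity taken as intensity change between third and first of three reads 60 s apart.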
DNA repair nuclease/redox regulator APEX1 (Homo sapiens), sequence (P27695 whole entry, looked up): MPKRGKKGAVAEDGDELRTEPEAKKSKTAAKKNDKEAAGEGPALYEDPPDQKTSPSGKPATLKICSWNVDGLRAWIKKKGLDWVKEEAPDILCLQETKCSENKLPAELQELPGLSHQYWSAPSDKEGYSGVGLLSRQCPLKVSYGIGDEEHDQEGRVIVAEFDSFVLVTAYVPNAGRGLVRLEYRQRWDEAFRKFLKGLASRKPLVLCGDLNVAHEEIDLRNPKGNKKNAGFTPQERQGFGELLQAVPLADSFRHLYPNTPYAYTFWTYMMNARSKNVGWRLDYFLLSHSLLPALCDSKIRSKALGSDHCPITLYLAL

Experiment [6] can be described thus: Counterscreen for APE1 Inhibitors: Fluorescent Dye Displacement Validation Assay (AID 1707).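 Also: plate controls were ThO with dsDNA and no compound for no effect and ThO without dsDNA for full effect.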 A digest of the protocol: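 Thiazole Orange (250 nM) bound to 50 nM TAMRA-labelled dsDNA with tetrahydrofuran abasic site; displacement by DNA-binding compounds lowers fluorescence. Buffer 50 mM Tris-HCl pH 7.5, 50 mM NaCl, 2 mM MgCl2, 0.01% Tween-20; endpoint read at 480/540 nm.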

Experiment [7] concerns the target Endonuclease 4 (Escherichia coli (strain K12)) (UniProt P0A6C1). The experiment can be described thus: Counterscreen for APE1 Inhibitors: qHTS Validation Assay for Inhibitors of Endonuclease IV (AID 1708). Also: % is scaled to controls: 0 for no effect and ±100 for the full control effect. Summed up:
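E. coli EndoIV at 2 nM final, preincubated 15 min at room temperature with compound, then 50 nM TAMRA/BHQ-2 THF abasic-site duplex added. Buffer: 50 mM Tris-HCl pH 7.5, 50 mM NaCl, 2 mM MgCl2, 1 mM DTT, 0.01% Tween-20. Kinetic fluorescence increase, third minus first read.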
For orientation: Counterscreens check selectivity or assay interference.

Experiment [8] in a line: qHTS for differential inhibitors of proliferation of Plasmodium falciparum line 7G8 (AID 1815).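 Also: parasite growth measured after three days of incubation.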 Also: potency is read from the fitted curve at half-maximal effect.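 As to activity change, negative = inhibition: plate controls were vehicle wells for no effect and reference inhibitor wells for full effect.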 In general terms: qHTS replaces the single test concentration by a dilution series.
A short description of experiment [9]: qHTS for differential inhibitors of proliferation of Plasmodium falciparum line GB4 (AID 1816).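 Also: parasite growth measured after 72 h incubation.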 Also: potency is read from the fitted curve at half-maximal effect.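 As to activity change, negative = inhibition: 0% = vehicle DMSO and -100% = reference inhibitor.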 To be noted: Potency: Plasmodium falciparum GB4 proliferation inhibition.
Experiment [10] is described as follows: qHTS for differential inhibitors of proliferation of Plasmodium falciparum line 3D7 (AID 1876). Also: potency is read from the fitted curve at half-maximal effect.
A short description of experiment [11]: qHTS for differential inhibitors of proliferation of Plasmodium falciparum line Dd2 (AID 1882). Also: nearly all actives have a fitted effect of over 65% in size. Also: potency is read from the fitted curve at half-maximal effect.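 As to activity change, negative = inhibition: plate controls were DMSO vehicle for no effect and 0.29 µM artemisinin for full effect.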 The note with it: Potency: Plasmodium falciparum Dd2 proliferation inhibition. A digest of the protocol:
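Dd2-infected erythrocytes (0.3% parasitemia, 2.5% hematocrit final) incubated with compound 72 h at 37 C, 5% CO2; lysed with saponin/Triton buffer containing SYBR Green I, incubated overnight in the dark, then read by fluorescence (485/535 nm). Normalized to 0.29 uM artemisinin and DMSO.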

Experiment [12] is described as follows: qHTS for differential inhibitors of proliferation of Plasmodium falciparum line W2 (AID 1883).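 Also: parasites grown with compound for 72 h before lysis and staining.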 Also: potency is read from the fitted curve at half-maximal effect.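 As to activity change, negative = inhibition: 0% = vehicle wells and -100% = control inhibitor wells.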 The note with it: Potency: Plasmodium falciparum W2 proliferation inhibition.
Experiment [13] is described as follows: qHTS for differential inhibitors of proliferation of Plasmodium falciparum line D10 (AID 1877).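 Also: parasites grown with compound for 72 h before DNA staining.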 Also: potency is read from the fitted curve at half-maximal effect.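 As to activity change, negative = inhibition: plate controls were vehicle wells for no effect and reference inhibitor wells for full effect.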
Experiment [14] can be described thus: Cell Viability - LYMP2-014 (AID 983).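 Also: cells exposed to compound for 24 h at 37 °C; plate controls were DMSO only for no effect and 92 µM tetraoctylammonium bromide for full effect; nearly all actives have a fitted effect of over 50% in size.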 A digest of the protocol: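 Luminescent ATP signal (CellTiter-Glo, 30 min at room temperature) serves as the viability read-out after 24 hr compound exposure at 37 C. Cells were seeded at 2500 per well and settled 5 hr beforehand.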
Experiment [15] is described as follows: Cell Viability - LYMP2-016 (AID 984).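 Also: cells exposed to compound for 24 hours at 37 °C; % is scaled to controls: 0 for no effect and ±100 for the full control effect; nearly all actives have a fitted effect of over 55% in size.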 A digest of the protocol: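 qHTS, 1536-well: 2500 LYMP2-016 cells/well, 5 hr 37 C, compound added, 24 hr 37 C, CellTiter-Glo 30 min RT, luminescence. Tetraoctylammonium bromide positive control. AC50 via Hill fit.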
Experiment [16] is described as follows: Cell Viability - LYMP2-018 (AID 985).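 Also: plate controls were DMSO only for no effect and tetraoctylammonium bromide at 92 µM for full effect; nearly all actives have a fitted effect of over 50% in size.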 Summed up: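 Luminescent ATP signal (CellTiter-Glo, read after 30 min at room temperature) reports viable cells after 24 hr compound treatment at 37 C. Concentration-response data were fitted to the standard Hill equation for AC50.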
A short description of experiment [17]: Cell Viability - LYMP2-022 (AID 987).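 Also: 0% = DMSO alone and full effect = tetraoctylammonium bromide at 92 µM; nearly all actives have a fitted effect of over 55% in size.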 A digest of the protocol:
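qHTS: human lymphoblastoid cells 2500/well; 5 hr 37 C; cpd added; 24 hr 37 C; CellTiter-Glo, 30 min RT; luminescence. AC50 via Hill fit; tetraoctylammonium bromide positive ctrl.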

Experiment [18] is described as follows: Cell Viability - LYMP2-026 (AID 989).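 Also: cells exposed to compound for 24 h at 37 °C; % is scaled to controls: 0 for no effect and ±100 for the full control effect; nearly all actives have a fitted effect of over 50% in size.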 A digest of the protocol:
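Luminescent ATP signal (CellTiter-Glo, 30 min room temperature) measures viable lymphoblastoid cells after 24 hr compound treatment at 37 C. Decreased ATP reflects acute toxicity; AC50 values come from Hill-equation modeling.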

Experiment [19] can be described thus: Cell Viability - LYMP1-002 - Assay at 24 hr (AID 993). Also: % is scaled to controls: 0 for no effect and ±100 for the full control effect. A digest of the protocol:
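Cells plated 2500/well, 5 hr 37 C; compounds added, 24 hr 37 C; CellTiter-Glo added, 30 min RT; luminescence read. Tetraoctylammonium bromide positive control. Hill-equation AC50.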

Experiment [20] in a line: Cell Viability - LYMP1-002 - Assay at 40 hr (AID 994).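 Also: 0% = DMSO only and full inhibition = 92 µM tetraoctylammonium bromide; nearly all actives have a fitted effect of over 60% in size.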 Summed up:
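Luminescent ATP signal served as the viability readout, with decreases taken as toxicity. Cells were treated with compounds across a concentration range for 40 hours at 37 C, and AC50 values came from standard Hill modeling.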

[21] abbreviates: measured here: cell count channel max response.
Where [22] appears, read: measured here: lipid channel max response.

“And” between values parts separate entries of the source, which are not always exact repeats. Equal values may be shown once. Results filed as inconclusive are left out. The source made the active and inactive calls. Unless noted, calls follow the shape of the dose curve; as a rule, active = well fitted curve in the direction sought with a large enough effect; inconclusive = small, poorly fitted or top-dose-only effect, or another doubt; inactive = no such curve, though single readings can be large; an effect the other way counts as inactive or inconclusive.

This is an account of results in PubChem BioAssay (NCATS).

Alpha-galactosidase A (Homo sapiens), sequence (P06280 whole entry, looked up): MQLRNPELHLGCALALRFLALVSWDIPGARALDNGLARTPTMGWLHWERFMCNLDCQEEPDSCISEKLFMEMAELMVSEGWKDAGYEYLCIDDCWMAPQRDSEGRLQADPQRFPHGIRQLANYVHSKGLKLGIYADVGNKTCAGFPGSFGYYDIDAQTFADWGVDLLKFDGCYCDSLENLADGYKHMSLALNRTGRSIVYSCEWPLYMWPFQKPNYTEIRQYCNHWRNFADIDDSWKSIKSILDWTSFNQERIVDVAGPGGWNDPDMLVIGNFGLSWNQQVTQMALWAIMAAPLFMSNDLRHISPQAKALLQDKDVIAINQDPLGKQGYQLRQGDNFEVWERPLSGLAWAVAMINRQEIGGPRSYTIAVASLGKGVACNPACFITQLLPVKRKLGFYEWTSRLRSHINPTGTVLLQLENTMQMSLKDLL

With `NC(N)=NC(=O)Cc1c(Cl)cccc1Cl`, the call in experiment [1], in [2], in experiment [3] and in experiment [6] was inactive. For the same compound, the activity change, negative = inhibition in experiment [4] (at 25.7 µM (top of the series)) was -2.29% (inactive); in experiment [4] (at 57.5 µM (top of the series)), 1.08% (inactive). Moreover, the max response in experiment [4] (setting [21]) is -10.4% and 9.91%; in experiment [4] (setting [22]), -13.2% and 12.7%. Moreover, the Potency entry in [5], in [7] and in [11] was “inactive” in each case. Also, the Potency was 3.98 µM (active) in experiment [8], 3.98 µM (active) in [9], 2.82 µM (active) in [10] and 3.16 µM (active) in experiment [12].

Consider `COCCOC(=O)C1=C(C)NC(C)=C(C(=O)OC(C)C)C1c1cccc([N+](=O)[O-])c1` (stereo unspecified), for which, in experiment [3], the compound was called inactive. Also, the activity change, negative = inhibition in [4] (at 57.5 µM (top of the series)) is 10.8% (inactive) and 3.42% (inactive). In addition, the max response was 12.3% and 59.2% in experiment [4] (setting [21]); 26.9% and 56.5% in [4] (setting [22]). Moreover, in [5], the Potency result was “inactive”. For the same compound, the Potency in experiment [8] was 4.47 µM (active); in experiment [9] it was 10 µM (active); in [10] it was 7.94 µM (active); in [13], 12.6 µM (active); in [12] it was 6.31 µM (active).

On to `CN/C(=C\[N+](=O)[O-])NCCSCc1ccc(CN(C)C)o1`, for which the compound was classed as inactive in [1], in experiment [2] and in [3]. In addition, the activity change, negative = inhibition was -0.0815% (inactive) in experiment [4] (at 25.7 µM (top of the series)); 4.77% (inactive) and 9.42% (inactive) in experiment [4] (at 57.5 µM (top of the series)). The max response in experiment [4] (setting [21]) was 4.03% and -18.5% and 18.2%; in [4] (setting [22]), 2.82% and -19.9% and 33.3%. The Potency result in experiment [5] and in experiment [7] was “inactive” in each case.

As for `COc1cc2c(cc1OC)-c1cc(=Nc3c(C)cc(C)cc3C)n(C)c(=O)n1CC2`, the result in experiment [1], in experiment [2], in experiment [3] and in [6] was inactive. The Potency entry in experiment [5] and in experiment [7] was “inactive” in each case. Also, the Potency in experiment [8] was 2.24 µM (active); in [9], 2.24 µM (active); in [10], 2 µM (active); in [13], 3.98 µM (active); in experiment [11] it was 8.91 µM (active); in experiment [12], 3.55 µM (active).

Take `Cc1ccc(S(=O)(=O)NC(=O)NN2CCCCCC2)cc1`: the result in experiment [1], in [2] and in experiment [3] was inactive. Also, the activity change, negative = inhibition in [4] (at 25.7 µM (top of the series)) was 0.497% (inactive); in experiment [4] (at 57.5 µM (top of the series)) it was 9.8% (inactive). The max response in experiment [4] (setting [21]) was 0.635% and 17.7%; in [4] (setting [22]) it was 2.19% and 33.1%. Further, the Potency result in experiment [5], in experiment [8], in [9], in experiment [10], in [13] and in experiment [11] was “inactive” throughout. In addition, the Potency result in experiment [12] was “inactive”.

Consider `CCN(Cc1ccncc1)C(=O)C(CO)c1ccccc1` (stereo unspecified), for which the outcome in [3] and in [6] was inactive. Besides, the Potency entry in experiment [5], in experiment [8], in [9], in experiment [10], in [13] and in experiment [11] was “inactive” throughout. In addition, in [12], the Potency entry was “inactive”.

For the compound `COc1cc(Cc2cnc(N)nc2N)cc(OC)c1OC`, the outcome in experiment [14], in [15], in experiment [18], in experiment [1], in experiment [19] and in experiment [2] was inactive. The outcome in [3] and in experiment [6] was inactive. Also, the Potency result in experiment [16], in experiment [17], in [20], in [5] and in experiment [7] was “inactive” in each case. Besides, in experiment [4] (at 25.7 µM (top of the series)), the activity change, negative = inhibition was -1.74% (inactive). In addition, the max response is -1.95% in experiment [4] (setting [21]) and -5.27% in [4] (setting [22]).

For the compound `CCn1nc(C(=O)O)c(=O)c2cc3c(cc21)OCO3`, the outcome in experiment [1], in [2], in experiment [3] and in experiment [6] was inactive. Moreover, the Potency result in experiment [5] and in experiment [7] was “inactive” in each case.
